The full ranking holds about 35,000 sequences; the median of “fluorescence intensity (a.u.)” is about 10,000, and the highest 2% start at about 52,000. The sample as a whole holds a higher share of the highest values than the screen did.
These sequences were tested against T1, OsWOX13 (Oryza sativa, UniProt Q5QMM3 1-267) (assay: protein-binding microarray (RPBM); PBS, 2% BSA, 51.3 ng/ul salmon testes DNA, 50 uM zinc acetate, 200 nM TF, 25 C, 1 h; high values mean tight binding). Conditions: protein: recombinant; tags: N-terminal polyhistidine and DsRed monomer fusion (pET32a); label: CyDye5-dUTP incorporated in the synthesized complementary strand; 3' TTTTT single-stranded linker to array surface; dsDNA, one strand shown.
T1 sequence: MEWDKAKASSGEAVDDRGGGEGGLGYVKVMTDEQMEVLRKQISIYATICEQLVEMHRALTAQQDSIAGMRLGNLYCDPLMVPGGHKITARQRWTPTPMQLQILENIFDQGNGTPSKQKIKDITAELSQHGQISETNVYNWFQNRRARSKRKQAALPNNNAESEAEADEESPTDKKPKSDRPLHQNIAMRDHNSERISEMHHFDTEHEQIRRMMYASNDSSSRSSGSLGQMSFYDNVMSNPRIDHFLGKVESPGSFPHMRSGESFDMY
Procedure, shortened: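 Transcription factors were each fused at the N-terminus to a polyhistidine tag plus DsRed and expressed in E. coli BL21-CodonPlus before Ni–NTA purification. Binding to a double-stranded custom Agilent array was carried out with 200 nM protein at 25 °C for 1 h in PBS, 2% BSA, salmon testes DNA and 50 µM zinc acetate. The binding signal is per-feature fluorescence intensity, in arbitrary units, on an Axon 4000B scanner.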

| Sequence | binding signal |
| --- | --- |
| CCCTAGACAGATCAGCTTTGGTGTCTTGGTGGTTGTTGTCCGGAGTCACCTAGTGCAG | 5440 fluorescence intensity (a.u.) |
| TATGATTGGCATGGCCTGAATGGATGGATGAATTTTGGATCGGAGTCACCTAGTGCAG | 58500 fluorescence intensity (a.u.) |
| TATTGATTTGATAAAACTAATTTAGCATTATAAATATTATCGGAGTCACCTAGTGCAG | 21300 fluorescence intensity (a.u.) |
| GCAGATTAGTCGTTAGTGGTGACAGAAACGGCAAAAGTGGCGGAGTCACCTAGTGCAG | 6220 fluorescence intensity (a.u.) |
| TTAAATTTATACCCCACTTATATCTCACTTACACATCACTCGGAGTCACCTAGTGCAG | 7930 fluorescence intensity (a.u.) |
| TGATAATAATCTGTTCAATAATTTATCTTAAACAGGGCCTCGGAGTCACCTAGTGCAG | 11200 fluorescence intensity (a.u.) |
| TCACTGTTATTTAATTATATATATATATATATATTCATGCCGGAGTCACCTAGTGCAG | 8880 fluorescence intensity (a.u.) |
| TGTCTAATTGGTATCGTGAAGACTCTGAACCATTTCCATCCGGAGTCACCTAGTGCAG | 35200 fluorescence intensity (a.u.) |
| TCCAACGGTGCCGCTTAATTAGTGATTAATTATCCTAATTCGGAGTCACCTAGTGCAG | 16400 fluorescence intensity (a.u.) |
| AGTAAATTGGTGTATGATTAGATTAACATGTTAAATGTATCGGAGTCACCTAGTGCAG | 53500 fluorescence intensity (a.u.) |
| ATCCATGATTAACAGTTGATTACTGTAGCAAATCATGGATCGGAGTCACCTAGTGCAG | 34400 fluorescence intensity (a.u.) |
| GCAAATTGAATTAATTCGTGTGATATTTGTTCTGCACCGGCGGAGTCACCTAGTGCAG | 59500 fluorescence intensity (a.u.) |
| TCTGATTATTAATTATCACTTTATCAGTCTCCAACGTTTACGGAGTCACCTAGTGCAG | 40900 fluorescence intensity (a.u.) |
| TAGCCAATCTAATAGCTCATTCATATAATAATTACATACTCGGAGTCACCTAGTGCAG | 4410 fluorescence intensity (a.u.) |
| ACTAATGACGGATTAATTAGGCTTAATAAATTCGTCTCGCCGGAGTCACCTAGTGCAG | 51500 fluorescence intensity (a.u.) |
| AAATTTATAATTTTACAATAAATTTGATATTAAATTTGTACGGAGTCACCTAGTGCAG | 12300 fluorescence intensity (a.u.) |
| TTAAATTGACTATAGTTGATTTGTAGCCTACAATTGGCAGCGGAGTCACCTAGTGCAG | 64600 fluorescence intensity (a.u.) |
| TTAAAATTAAACTTTTGCAGTCTTTCTAATTTGCCTCCTCCGGAGTCACCTAGTGCAG | 5220 fluorescence intensity (a.u.) |
| TTTGGATTGGGTTTGGTGGTTGGGTGGGAGGGAGGGAGCTCGGAGTCACCTAGTGCAG | 18700 fluorescence intensity (a.u.) |
| TTAGCGTCTAATTATAGGATTATTTATGATAATATTCGTCCGGAGTCACCTAGTGCAG | 5680 fluorescence intensity (a.u.) |
| TGTTGTGATTGGTTGAGAAATGTGGGTATGTGAGAAAATACGGAGTCACCTAGTGCAG | 15200 fluorescence intensity (a.u.) |
| TAGTAGATTGATTTCCTTAACCGAATATAGCAGGAATCCGCGGAGTCACCTAGTGCAG | 52900 fluorescence intensity (a.u.) |

| Sequence | binding signal |
| --- | --- |
| ATGCAGTAATTAATCAATTAACTAATTAACTCACCCCATGCGGAGTCACCTAGTGCAG | 47800 fluorescence intensity (a.u.) |
| ATACATTGATTAATCAGCCAGCCAGCCAGCCAGCCACTGACGGAGTCACCTAGTGCAG | 28700 fluorescence intensity (a.u.) |
| ACACTAATTAGGGAGATAATCTCTCTTGTGGTGTTTGTGTCGGAGTCACCTAGTGCAG | 52300 fluorescence intensity (a.u.) |
| CTGTTCACACGGATTGATCATTGATGGATCCATGCTGATGCGGAGTCACCTAGTGCAG | 9220 fluorescence intensity (a.u.) |
| TTGATTGATTTGTTTGCACTCCATGAAATAAGTGAGGGCTCGGAGTCACCTAGTGCAG | 65200 fluorescence intensity (a.u.) |
| AAGATAAAATGTATGATTGTATGCCTAATTTGAATAGTGGCGGAGTCACCTAGTGCAG | 15900 fluorescence intensity (a.u.) |
| GTACATGAATTTTGATTAATTGCTAATTTTACATATGGATCGGAGTCACCTAGTGCAG | 26000 fluorescence intensity (a.u.) |
| TAGTTATATTTGATTATCTTGCGAACCTATATATAATATGCGGAGTCACCTAGTGCAG | 5250 fluorescence intensity (a.u.) |
| CGTACAATATTAATTAAAGTGTTTAAGAAACAGAGACTAGCGGAGTCACCTAGTGCAG | 3740 fluorescence intensity (a.u.) |
| TGTCAGATTGGATGGATTGTGCTACTGTACATGCATAGTGCGGAGTCACCTAGTGCAG | 37000 fluorescence intensity (a.u.) |
| TAACTAATTATGTACTAACAAATTAGCTAGTCTACCATGCCGGAGTCACCTAGTGCAG | 56600 fluorescence intensity (a.u.) |
| ATTAAGATTGATTAATTGTTGCTTGGTTAATAGCCACTTACGGAGTCACCTAGTGCAG | 47500 fluorescence intensity (a.u.) |
| TCATTTCTCCAATCATAGGAGCTGGCGCATTGATCGATCACGGAGTCACCTAGTGCAG | 6160 fluorescence intensity (a.u.) |
| ATTAATTAGCTCTAGATTAAGCTAATTGCCATCAATGGCTCGGAGTCACCTAGTGCAG | 46400 fluorescence intensity (a.u.) |
| ATTAAATTTGAAAATTTATTAAATTGTGCTGATAAGTCAACGGAGTCACCTAGTGCAG | 14500 fluorescence intensity (a.u.) |
| CATAAATCATTTCTTTTGTTTTCAAACTAAGCATATTTGACGGAGTCACCTAGTGCAG | 4540 fluorescence intensity (a.u.) |
| CACATAATTGAACTGCTAATTTTATTCTAGTCGGAAGCACCGGAGTCACCTAGTGCAG | 54600 fluorescence intensity (a.u.) |
| GAAATTAAACTAATATTTCGGCCCATCAAGGGCTCGCTTGCGGAGTCACCTAGTGCAG | 8580 fluorescence intensity (a.u.) |
| AATTAATTTGTCATTAGTAAATGTTTACTGTAGCACCACACGGAGTCACCTAGTGCAG | 42000 fluorescence intensity (a.u.) |
| TATTATTTATTTTGTTTGTGATTTGCTTTGTTATTAATAGCGGAGTCACCTAGTGCAG | 8380 fluorescence intensity (a.u.) |
| ATAGCTATATCAATCTAGAATTGGATTAGATATATCTCGACGGAGTCACCTAGTGCAG | 6040 fluorescence intensity (a.u.) |

Reference: paper PMC7819943, “Rice protein-binding microarrays: a tool to detect cis-acting elements near promoter regions in rice”
